ATXN viability: reduces viability in counter-screen for ATXN expression inhibitors; S2 cells (HEK-293 line with an ATXN2-luciferase reporter) viability, CellTiter-Fluor protease fluorescence, 24 h; Potency, µM (titrated, usually from 56.7 µM), hits mostly cytotoxic; 0.49% of 400,000 active; also: potency is read from the fitted curve at half-maximal effect; nearly all actives have a fitted effect of over 40% in size
ATXN2 expr inh: ATXN2 expression inhibition. HEK-293 ATXN2-luciferase reporter, luminescence, 24 h. Potency, µM (highest dose often 57 µM), for inactives: at the top dose activity change, negative = inhibition, actives largely listed as inhibitors. 0.72% of 360,000 active. AID 1745845; also: potency is read from the fitted curve at half-maximal effect; % is scaled to controls: 0 for no effect and ±100 for the full control effect; nearly all actives have a fitted effect of over 55% in size
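qHTS (up to 57 uM final) was run with 24 h compound exposure of reporter cells at 37 °C. Each well was multiplexed: SteadyGlo luminescence measured ATXN2-luciferase expression after a fluorogenic Gly-Phe-AFC viability readout (25 uM final).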
DRD3 agonist: D3 dopamine receptor (human) agonism; P35462; D3R DiscoveRx beta-arrestin cells, luminescence, 90 min; max activation, %; 0.58% of 410,000 active; AID 652048; in the data active = max activation above about 30%; also: 0% is about no effect
Target sequence (P35462 whole entry, looked up): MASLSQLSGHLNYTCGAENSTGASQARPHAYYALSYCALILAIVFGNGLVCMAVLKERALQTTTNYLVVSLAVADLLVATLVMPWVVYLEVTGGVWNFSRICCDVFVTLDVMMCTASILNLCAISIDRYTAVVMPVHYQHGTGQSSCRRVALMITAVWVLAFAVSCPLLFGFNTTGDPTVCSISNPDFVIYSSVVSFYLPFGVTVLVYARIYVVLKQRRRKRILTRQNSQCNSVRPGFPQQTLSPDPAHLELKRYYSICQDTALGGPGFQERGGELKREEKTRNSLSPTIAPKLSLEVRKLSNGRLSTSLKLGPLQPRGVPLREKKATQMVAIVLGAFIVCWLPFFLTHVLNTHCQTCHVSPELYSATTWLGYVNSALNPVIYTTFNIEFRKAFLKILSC
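Cells at 1500/well, incubated overnight, then treated with pinned compounds (dopamine as control) for 90 min at 37 degrees C. DiscoveRx reagent added for 30 - 60 minutes at room temperature; luminescence read.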
HepG2 tox: counter-screen for TGF-b inhibitors: cytotoxicity in HepG2 cells. HepG2 CAGA-GFP viability, ATP luminescence, 18 h. Potency, µM (titrated, usually from 46.1 µM), without a hit: top-dose activity change, negative = cytotoxicity, hits mostly cytotoxic. 0.76% of 410,000 active. AID 588856; also: potency is read from the fitted curve at half-maximal effect
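CellTiter-Glo luminescence gave cytotoxicity after 18 hours at 37 degrees C. The cells were HepG2 CAGA-GFP in 1% FBS DMEM, stimulated with 500 pg/mL TGF-beta after compound addition. %Activity was normalised to no-cell wells (complete cell-killing) and DMSO (no toxicity), and curves were fitted and classified.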
TGFb SMAD3 inh: TGF-b pathway inhibition; HepG2 CAGA-GFP TGF-b/SMAD3 reporter, GFP fluorescence, 18 h; TGF-beta stimulated, 500 pg/mL final; Potency, µM (top dose mostly 46.1 µM), for inactives: at the top dose activity, negative = inhibition, hits mostly inhibitors; 1.2% of 410,000 active; AID 588855; also: potency is read from the fitted curve at half-maximal effect; % is scaled to controls: 0 for no effect and ±100 for the full control effect; nearly all actives have a fitted effect of over 65% in size
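Per well, imaged GFP fluorescence of HEPG2 CAGA-GFP cells gives the signal; cells get compound, then TGF-beta (500 pg/mL final), 18 h at 37 degrees C; %Activity versus -TGF-beta and +DMSO controls.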
DRD3 antagonist: blocks the human D3 dopamine receptor | max response, negative = inhibition, % | P35462 | 2.5% of 360,000 active | AID 652054 | D3R cells, DiscoveRx beta-arrestin luminescence, antagonist mode; hits give low values; in the data active = max response below about -50%; inconclusive = no clear call, values can overlap the other calls; also: % is scaled to controls: 0 for no effect and ±100 for the full control effect
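Cells expressing the human receptor were seeded at 1500 cells/well, incubated overnight at 37 degrees C in 5% CO2, then exposed to library compounds with dopamine controls for 90 minutes at 37 degrees C before luminescent detection.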
The depositor's hits bear a star; ! = a repeat was not active. Compounds with a hit are over-represented: about 4.7% of the library has one in this group of screens. Unless noted, calls follow the shape of the dose curve; as a rule, active = well fitted curve in the direction sought with a large enough effect; inconclusive = small, poorly fitted or top-dose-only effect, or another doubt; inactive = no such curve, though single readings can be large; an effect the other way counts as inactive or inconclusive.

For Cc1ccc(NNC(=O)C(O)(c2cccc(C(F)(F)F)c2)c2cccc(C(F)(F)F)c2)cc1 the results were ATXN viability inactive, ATXN2 expr inh -25%, DRD3 agonist -6, HepG2 tox -114%, TGFb SMAD3 inh inconclusive and DRD3 antagonist -7.
`COc1ccc(-c2nc(C#N)c(N3CCc4ccccc4C3)o2)cc1OC` gave ATXN viability inactive, ATXN2 expr inh -32%, DRD3 agonist 36*, HepG2 tox -21%, TGFb SMAD3 inh 8% and DRD3 antagonist 53.
O=C(O)c1ccc(-c2c[nH]c3ncc(-c4ccccc4)cc23)cc1C1CCCC1 was read as ATXN2 expr inh 4%.
For Cc1cc(C(=O)CN2C(=O)c3ccccc3S2(=O)=O)c(C)n1C(C)C the results were ATXN viability inactive, ATXN2 expr inh 5µM*, DRD3 agonist 3, HepG2 tox -47%, TGFb SMAD3 inh -1% and DRD3 antagonist -13.
For CC(=O)c1cc(C#N)c(Oc2ccccc2)nc1C the results were ATXN viability inactive, ATXN2 expr inh 3%, DRD3 agonist -6, HepG2 tox -8%, TGFb SMAD3 inh 1% and DRD3 antagonist 0.
Screening CCn1c2ccccc2c2cc(/C=C(/C#N)C(N)=S)ccc21 returned ATXN viability inconclusive, ATXN2 expr inh 3.5µM*, DRD3 agonist -13, HepG2 tox -57%, TGFb SMAD3 inh 4µM* and DRD3 antagonist 7.
For Cc1cc(/C=C(/C#N)c2nc3ccccc3[nH]2)c(C)n1-c1cc(C(=O)O)cc(C(=O)O)c1 the results were ATXN viability inactive, ATXN2 expr inh -4%, DRD3 agonist 2, HepG2 tox 0%, TGFb SMAD3 inh 14% and DRD3 antagonist -25.
FC(F)(F)c1cc(CCN2CCNC[C@H]2Cc2cccc3ccccc23)cc(C(F)(F)F)c1 was read as ATXN viability 40µM*, ATXN2 expr inh inconclusive, DRD3 agonist 6, HepG2 tox -104%, TGFb SMAD3 inh inconclusive and DRD3 antagonist 0.
`Fc1ccc(OCCCCCN2CCCC2)cc1` gave ATXN viability inactive, ATXN2 expr inh -15%, DRD3 agonist -25, HepG2 tox 3%, TGFb SMAD3 inh 9% and DRD3 antagonist -17.
Screening Cc1ccc(C(=O)O)c(C(=O)Nc2nc3ccccc3s2)c1 returned ATXN viability inactive, ATXN2 expr inh 5%, DRD3 agonist 30*, HepG2 tox 4%, TGFb SMAD3 inh 2% and DRD3 antagonist 10.
`CCc1ccc(C(=O)Cn2ncc(Cl)c(Cl)c2=O)cc1` gave ATXN viability inconclusive, ATXN2 expr inh inconclusive, DRD3 agonist -15, HepG2 tox -97%, TGFb SMAD3 inh inconclusive and DRD3 antagonist -8.
For Cc1ccc2nc3c(c(Nc4ccc(O)cc4)c2c1)CCC3 the results were ATXN viability inconclusive, DRD3 agonist -4, HepG2 tox -38%, TGFb SMAD3 inh inconclusive and DRD3 antagonist -22.
`CCc1nc2c(OCc3ccc(Cl)cc3Cl)cccn2c1N(C)C(C)=O` gave ATXN2 expr inh 18µM*, DRD3 agonist -1, HepG2 tox -46%, TGFb SMAD3 inh inconclusive and DRD3 antagonist 4.
`COc1cccc(NC(=O)CSc2nc(-c3ccccc3Cl)nc3c2Cc2c(CO)cnc(C)c2O3)c1` gave ATXN viability inactive, ATXN2 expr inh -3%, DRD3 agonist -13, HepG2 tox -1% and TGFb SMAD3 inh 0%.
For Cc1cc(C)c2nccc(/C=C/c3ccc(N(C)C)cc3)c2c1 the results were HepG2 tox -20% and TGFb SMAD3 inh -15%.
Screening O=C(Nc1ccccc1)N1CCC(c2ccccc2)C1 (centres undefined) returned ATXN viability inactive, ATXN2 expr inh 47%, DRD3 agonist -2, HepG2 tox -7%, TGFb SMAD3 inh 8% and DRD3 antagonist -8.
`COc1cc(/C=N/NC(N)=S)ccc1OCc1ccc(C)cc1` gave ATXN viability inactive, DRD3 agonist -4, HepG2 tox -7%, TGFb SMAD3 inh 18µM* and DRD3 antagonist -14.
